Out of some 310,000 compounds screened, about 14,000 (4.5%) showed an effect of 50% or more. Effects have a minus sign here. The sample holds strong results, similar compounds and a random draw of the others, so the mix is not that of the screen.
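Note: peak tail current of the secondary pulse compared with the same well before compound.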

For the assay, the target named is human ether-à-go-go-related gene (hERG) potassium channel (human, UniProt Q12809). Nature of the assay: primary screen, population patch clamp on CHO cells stably expressing hERG; higher = less effect of the substance.
human ether-à-go-go-related gene (hERG) potassium channel, sequence (Q12809 whole entry, looked up): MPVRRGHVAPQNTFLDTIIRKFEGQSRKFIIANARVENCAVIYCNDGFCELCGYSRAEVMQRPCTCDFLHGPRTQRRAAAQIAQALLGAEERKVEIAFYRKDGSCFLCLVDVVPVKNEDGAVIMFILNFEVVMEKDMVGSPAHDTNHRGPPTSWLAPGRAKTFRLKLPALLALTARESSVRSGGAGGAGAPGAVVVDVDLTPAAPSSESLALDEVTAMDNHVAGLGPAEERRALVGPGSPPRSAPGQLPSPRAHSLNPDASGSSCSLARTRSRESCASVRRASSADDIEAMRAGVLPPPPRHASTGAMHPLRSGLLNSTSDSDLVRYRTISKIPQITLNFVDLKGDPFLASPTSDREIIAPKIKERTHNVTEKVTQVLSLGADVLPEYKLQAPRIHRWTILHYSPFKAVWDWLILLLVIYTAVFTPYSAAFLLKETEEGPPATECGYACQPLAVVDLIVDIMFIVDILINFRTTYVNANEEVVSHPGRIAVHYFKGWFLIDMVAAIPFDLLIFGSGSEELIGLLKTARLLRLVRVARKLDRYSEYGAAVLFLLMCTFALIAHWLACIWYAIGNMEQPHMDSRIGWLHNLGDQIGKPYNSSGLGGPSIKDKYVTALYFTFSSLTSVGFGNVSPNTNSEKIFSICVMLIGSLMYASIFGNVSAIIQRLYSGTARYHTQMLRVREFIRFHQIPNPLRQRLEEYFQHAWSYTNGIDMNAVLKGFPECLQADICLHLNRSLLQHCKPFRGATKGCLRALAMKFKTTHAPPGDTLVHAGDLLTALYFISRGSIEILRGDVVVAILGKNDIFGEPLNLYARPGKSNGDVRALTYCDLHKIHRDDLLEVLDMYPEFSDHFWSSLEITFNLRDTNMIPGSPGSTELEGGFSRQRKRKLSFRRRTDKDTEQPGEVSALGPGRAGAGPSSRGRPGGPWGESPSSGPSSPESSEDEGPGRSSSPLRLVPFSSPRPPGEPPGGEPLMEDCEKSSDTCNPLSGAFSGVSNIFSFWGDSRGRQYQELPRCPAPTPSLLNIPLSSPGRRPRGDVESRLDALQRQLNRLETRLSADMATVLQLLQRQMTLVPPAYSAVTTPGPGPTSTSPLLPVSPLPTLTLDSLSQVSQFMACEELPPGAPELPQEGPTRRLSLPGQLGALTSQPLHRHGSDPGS
As for `Br.CC(C)O.Cc1ccc(-c2csc(Nc3ccccc3)[n+]2CCc2ccccc2)cc1`, the “hERG current change (%, negative = inhibition) at 10uM” value is 20.5%.
In the case of `C/C(=N/N1CCN(Cc2ccccc2)CC1)c1ccc(Br)cc1`, the “hERG current change (%, negative = inhibition) at 10uM” value is given as -19.9%.
On to `COc1ccc(Cn2c(=S)[nH]c3cc(C(=O)NCc4cccnc4)ccc3c2=O)cc1`, for which the “hERG current change (%, negative = inhibition) at 10uM” value is 12.3%.
Under `COc1ccc(NC(=O)c2ccc(COCC(F)(F)C(F)F)cc2)cc1OC` stands 7.39%; under `O=C1CCC(C(=O)N2CCN(c3ccccc3)CC2)CN1CC1CCCCC1` (stereo not drawn), -27.5%; under `CC(C)c1nc(SCc2ccccn2)c2c(=O)n(C)c(=O)n(C)c2n1`, 5.32%.
The figure for `COc1ccc(Oc2nnnn2-c2ccccc2)cc1` is -16.6%; for `O=C(N/N=C/c1c(F)c(F)c(F)c(F)c1F)c1cc(-c2ccccc2)nc2ccccc12` it is 6.92%.
The figure for `CCCn1c(Nc2cccc(OC)c2)nc2ccccc21` is 14.8%; for `Nc1c(Cl)c(Cl)nc(C(=O)OCC(=O)N2CCCC2=O)c1Cl` it is -22.5%.
With `O=C(Cn1c(NCCO)nc2ccccc21)NCCc1ccc(F)cc1`, the “hERG current change (%, negative = inhibition) at 10uM” value was found to be 10.6%.
The figure for `CCN(CC(=O)Nc1ccc(OC)cc1)C(=O)c1ccc2c(=O)n3c(nc2c1)CCC3` is 9.77%; for `CCN(CC)c1nc(N2CCOCC2)nc2ccccc12.Cl` it is -48.3%.
Consider `COc1ccc(C(=O)Nc2ccc(Nc3ccccc3)cc2)cc1[N+](=O)[O-]`, for which the “hERG current change (%, negative = inhibition) at 10uM” value is given as -37%.
With `O=C(OC1CCCCC1)c1cc2ccccc2oc1=O`, the “hERG current change (%, negative = inhibition) at 10uM” value was -32.6%.
`COc1ccc(CN(C)Cc2nc(Cc3ccccc3Cl)no2)cc1OC`: the “hERG current change (%, negative = inhibition) at 10uM” value is listed as -10.9%.
The figure for `Cc1[nH]c2ccccc2c1/C=N/NC(=O)c1ccc(N)cc1` is 11.2%; for `COc1ccc(-n2cc(CNCCCn3ccnc3)c(-c3ccccc3Cl)n2)cc1` it is -44.9%; for `CN(C)CCNc1nc(-c2ccco2)c2c(c1C#N)CC(C)(C)OC2` it is -55.7%.
Under `CCN(CC(=O)NCc1cccs1)C(=O)c1ccc(S(=O)(=O)N(CC)c2ccccc2)cc1` stands -61.4%; under `O=C(O)Cn1nc(C(F)(F)F)c2c1CCC2`, 20.4%; under `O=C(NCCNS(=O)(=O)c1ccccc1)N1CCOCC1`, 18.3%.
In the case of `Cc1ccc(NC(=O)CNCC(c2ccccc2)N(C)C)cc1F.O=C(O)C(=O)O` (stereo not drawn), the “hERG current change (%, negative = inhibition) at 10uM” value is -38.1%.
For the compound `CCOC(=O)C(C)Sc1nc2ccccc2c(=O)n1CC1CCCCC1` (stereo not drawn), the “hERG current change (%, negative = inhibition) at 10uM” value is recorded as -10.1%.
The figure for `COc1ccc2nc(/C=N/NC(=O)[C@H](C)NC(=O)OC(C)(C)C)ccc2c1` is -7.25%; for `CCOC(=O)C1CCN(CCC(=O)Nc2ccc(Br)cc2)CC1` it is -63.5%; for `O=C1c2ccccc2C(=O)N1CN(C(=O)COc1ccc(Cl)cc1Cl)c1cccc(F)c1` it is 1.4%.
The figure for `CC(=Nc1ccccc1N)c1c(O)n(C)c(=O)n(C)c1=O` is 21%; for `Cc1ccc(NC(=O)C2CCCN(c3ncnc4c3nc3n4CCCCC3)C2)nc1` (stereo not drawn) it is -62.5%.
The figure for `CC(C)c1ccc(CN2CCC(C(=O)NCc3cccnc3)CC2)cc1.O=C(O)C(=O)O` is -52.1%; for `COc1ccccc1C1=NCc2nnc(C)n2-c2ccc(Cl)cc21` it is 3.01%.
With `Cc1sc2ncnc(Nc3ccccc3)c2c1C`, the “hERG current change (%, negative = inhibition) at 10uM” value turned out to be 2.79%.
Turning to `CCc1cc2cc(C)cc(C)c2nc1SCC(=O)N1CCN(C(=O)c2ccco2)CC1`, the “hERG current change (%, negative = inhibition) at 10uM” value stood at -16.2%.
Under `COc1ccc(NC(=O)CN(C)C2CCCCC2)cc1Cl` stands -55%; under `COc1cc2c(cc1OC)C(=S)NC1(CCCC1)C2`, 9.36%; under `CCN(CC)S(=O)(=O)c1ccc(C)c(NC(=O)CNCCN(C(C)C)C(C)C)c1.O=C(O)C(=O)O`, -75.5%.
The figure for `O=C(O)CCC(=O)N1CCc2cc(S(=O)(=O)NC3CCCc4ccccc43)ccc21` (stereo not drawn) is -5.02%.
In the case of `CC(C)c1ccc[n+](-c2nc([O-])sc2C=O)c1`, the “hERG current change (%, negative = inhibition) at 10uM” value was 14.7%.
The figure for `CCOC(=O)C1(Cc2cccc(F)c2)CCN(Cc2cn(CC)nc2C)CC1` is -38%.
In the case of `CCOC(=O)c1sc2nc(C)nc(Nc3ccc(OC)cc3)c2c1C`, the “hERG current change (%, negative = inhibition) at 10uM” value was 24.1%.
The figure for `COc1ccc(N(CC(=O)NCc2ccc(Cl)cc2)S(=O)(=O)c2c(C)noc2C)cc1` is 15.1%; for `Cc1c(C(=O)NCc2ccco2)oc2ccccc12` it is -6.97%.
Under `Cc1ccccc1C(=O)c1ccc2c(c1)n(C)c(=O)n2C` stands 2.11%; under `CCOP(=O)(OCC)C(NC(=O)Nc1cccc(Cl)c1)C(N)=O` (stereo not drawn), 8.47%.
As for `CN(C)S(=O)(=O)N1CCN(CC(O)COc2ccc(-c3ccccc3)cc2)CC1` (stereo not drawn), the “hERG current change (%, negative = inhibition) at 10uM” value is given as -27.3%.
Regarding `O=C(Cn1nc(-c2ccccc2)ccc1=O)NCCN1CCN(Cc2ccccc2)CC1`, the “hERG current change (%, negative = inhibition) at 10uM” value is given as -19.1%.
Under `COc1cccc(N2CCN(C3CC(=O)N(c4cccc(Cl)c4)C3=O)CC2)c1` (stereo not drawn) stands -14.4%; under `CCn1cc(C(=O)N[C@@H](CCSC)C(=O)NCCO)c(=O)c2cc3c(cc21)OCO3`, 20.6%; under `C#CCOCCOCCOCCNc1nc(N2CCN(C(=O)[C@H]([C@@H](C)CC)n3cc([C@@H](N)CC(C)C)nn3)CC2)nc(N2CCN(C(=O)[C@H](CCCCN)n3cc([C@@H](N)CC(C)C)nn3)CC2)n1.Cl`, -10.1%.
Regarding `O=c1[nH]c2cc3c(cc2cc1C(c1nnnn1Cc1ccccc1)N1CCN2CCCC2C1)OCCO3` (stereo not drawn), the “hERG current change (%, negative = inhibition) at 10uM” value is listed as -0.778%.
The figure for `COc1ccc(C2CC(c3ccccc3)Nc3nc(NC(=O)c4ccco4)nn32)cc1` (stereo not drawn) is -64.4%; for `COc1ccc(CN2CCN(Cc3csc(C(C)=O)c3)CC2CCO)c(C)c1C` (stereo not drawn) it is -58.1%.
Under `CCc1ccc(C(=O)N2CCC(c3nc4ccccc4s3)CC2)cc1` stands -71.9%; under `c1ccc(CCNc2nc(-c3ccncc3)nc3ccccc23)cc1`, 3.71%; under `CCOC(=O)C1(CCOc2ccccc2)CCN(Cc2cccc3nonc23)CC1`, -28.6%.
Regarding `Cc1csc(Nc2ccc(Cl)cc2)[n+]1-c1ccc(Cl)cc1.[Br-]`, the “hERG current change (%, negative = inhibition) at 10uM” value was 14.9%.
As to `COC(=O)c1ccc(N2CCN(C(=O)c3ccccc3)CC2)c(NC(C)=O)c1`, the “hERG current change (%, negative = inhibition) at 10uM” value is on record as -39.8%.
For `Cc1ccc2c(c1)N(C)/C(=C/c1cccc[n+]1CCO)S2.[I-]`, the “hERG current change (%, negative = inhibition) at 10uM” value was -9.09%.
The figure for `CCOc1ccc(CNC2CCCc3ccccc32)cc1.O=C(O)C(=O)O` (stereo not drawn) is -68.1%; for `CCOC(=O)C1CCCN(C/C=C/c2ccccc2[N+](=O)[O-])C1` (stereo not drawn) it is -68.2%.
Take `CN(C)c1nnnn1-c1ccc(Cl)cc1Cl`: the “hERG current change (%, negative = inhibition) at 10uM” value is 0.276%.
Under `CCC(C)(C)n1nnnc1C(c1ccc(OC)cc1)N1CCN(C(=O)c2ccco2)CC1` (stereo not drawn) stands -41.6%; under `COc1ccc(N2CCN(C(=O)COC(=O)CNC(=O)c3cccc(OC(F)F)c3)CC2)cc1`, -43.7%.
As to `Cc1ccc(-n2nc(C(=O)O)cc2-c2ccccc2)cc1`, the “hERG current change (%, negative = inhibition) at 10uM” value is listed as 14.5%.
Under `CCOCCCN(C(=O)c1snc(C(N)=O)c1N)C(C(=O)NC1CCCC1)c1ccc(F)cc1` (stereo not drawn) stands -12%; under `Cc1ccc(C(=O)NNC(=O)Cn2nnc3ccccc32)cc1`, 13.3%.
Consider `COCCn1c(SCC(=O)N(C)C2CCS(=O)(=O)C2)nc2ccccc2c1=O` (stereo not drawn), for which the “hERG current change (%, negative = inhibition) at 10uM” value was determined as -12.1%.
The figure for `COc1ccc(CC(=O)N2CCc3ccccc3C2)cc1` is 3.67%.
Under `O=C(CSC(=S)N1CCCC1)c1ccccc1` stands 4.99%; under `CCCCN(C)CCn1c(=S)[nH]c2cc(OCC)c(OCC)cc2c1=O`, -55.8%.
With `O=C1C2C(c3ccccc3)CC=CC2[C@H](c2ccc(C(F)(F)F)cc2)N1Cc1ccccc1` (stereo partly drawn), the “hERG current change (%, negative = inhibition) at 10uM” value was -2.51%.
On to `CSCCC(NC(=O)c1ccc(Cl)cc1Cl)C(=O)OCC(N)=O` (stereo not drawn), for which the “hERG current change (%, negative = inhibition) at 10uM” value amounted to -5.4%.
The figure for `Cc1ccc(N2C(=O)CC(Cc3cccc(C)c3)C2=O)cc1` (stereo not drawn) is 9.39%.
`CC1CCCC(C)N1C(=O)COC(=O)c1c[nH]c2ccccc12` (stereo not drawn): the “hERG current change (%, negative = inhibition) at 10uM” value was -5.3%.
Under `COC(=O)c1c(NC(=O)CN2CCN(Cc3ccc4c(c3)OCO4)CC2)sc(C)c1C.O=C(O)C(=O)O` stands -28.9%; under `O=C(NNc1ccccn1)c1ccccc1CC[N+](=O)[O-]`, 13.3%; under `CNC(=S)Nc1cc(OC)c(NC(=O)c2ccco2)cc1OC`, 14.9%.
With `CC(C)CN(C(=O)C1CC1)c1c(N)n(Cc2ccccc2)c(=O)[nH]c1=O`, the “hERG current change (%, negative = inhibition) at 10uM” value turned out to be 21.2%.
Under `O=C(c1ccco1)N1CCN(c2ccnc3cc(Cl)ccc23)CC1` stands -71.5%.
Under `c1ccc2c(c1)CCN(c1nc(CN3CCOCC3)nc3sc4c(c13)CCCC4)C2` stands -60.2%.
For the compound `O=S(=O)(c1ccc(-n2cnnn2)cc1)N1CCN(c2ccccc2F)CC1`, the “hERG current change (%, negative = inhibition) at 10uM” value was -3.2%.
Under `O=C(c1ccco1)N1N=C(c2ccccc2)CC1c1ccc2nccnc2c1` (stereo not drawn) stands -45%; under `Cl.O=C(c1ccco1)N1CCN(CCOCCOc2cccc3ccccc23)CC1`, -62.5%; under `Clc1ccc(Cn2ncc3c(NCc4cccnc4)ncnc32)cc1`, -51.2%.
Under `COc1cccc(-c2nc(CS(=O)(=O)CC(=O)N3CCN(C)CC3)c(C)o2)c1` stands 8.02%; under `Cc1ccc2cc(CN(CCN(C)C)C(=S)Nc3ccccc3)c(=O)[nH]c2c1C`, -49.9%; under `CC(C)C(=O)N1CCN(c2ccccc2NC(=O)COc2ccc(C3CCCCC3)cc2)CC1`, -4.96%.
Consider `Nc1c(C(=O)NCC2CCCO2)c2nc3ccccc3nc2n1Cc1ccco1` (stereo not drawn), for which the “hERG current change (%, negative = inhibition) at 10uM” value was 10.5%.
The figure for `Cc1ccc(Cn2c(=N)c(C(=O)NCc3ccco3)cc3c(=O)n4ccccc4nc32)cc1` is -79.8%; for `Nc1c(C(=O)N2CCCC2)sc2nc(-c3ccccc3)ccc12` it is -70.7%.

(Values after article PMC4336329 (PLoS ONE, 2015).)
